This passage reports growth results from PubChem BioAssay (NCI).

The panel holds about 83,000 compounds, 20% with a hit somewhere; the sample as a whole holds those more often.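 The test compound was applied at a single concentration to cells in 96-well plates for 48 hours, and percent growth was recorded.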 Unmarked numbers belong to inactive results. Rule for the calls: active = growth percent below 10; inactive = the rest.

The subject of the first assay is TK-10 renal. Briefly: NCI-60 one-dose screen, 48 h (100 = growth as untreated, 0 = no growth, -100 = all killed). Conditions: 10 µM unless noted.
With `O=C(CCl)Oc1ccc([N+](=O)[O-])cc1`, the growth is 109%.
`Clc1cccc(Cl)c1CSc1nc2ccccc2n2cccc12`: the growth is 103%.
Turning to `Cc1cccnc1NC1OC(=O)c2ccccc21` (centres undefined), the growth was 97%.
Take `COc1cc(OC)c(NC(=O)C(Sc2nc(C)cc(C)c2C#N)c2ccccc2)cc1Cl` (centres undefined): the growth is 96.3%.
Same read-out and setting: next, `COc1ccc(/C=N/NC(=O)COCC(=O)N/N=C/c2ccc(OC)cc2)cc1`: 115%.
On the same count and under the same terms, the result for `Nc1ccccc1SC1CC(=O)N(c2ccc(Cl)c(Cl)c2)C1=O` (centres undefined) reads 137%; that for `CC(C)c1ccccc1NC(=O)N1CCC(C(C)C)CC1`, 127%; that for `FC(F)(F)c1cc(NC2=NCCN=C(Nc3cc(C(F)(F)F)cc(C(F)(F)F)c3)SS2)cc(C(F)(F)F)c1`, 58.4%.
Same read-out and setting: next, `CC(CCC#N)(CCC#N)C(=O)c1ccccc1`: 106%; `CCCCCCCCNC(=O)C(C)C`: 98.5%.
On to `CCCCCCCCCCCCCCCCCC(=O)NCCNC(=O)CCCCCCCCCCCCCCCCC`, for which the growth is 106%.
The same measure, in the same setting: the result for `C=CCC(OC(C)=O)c1ccc(C(C)C)cc1` (centres undefined) reads 96.4%; that for `CC(=O)c1cc(O)ccc1O`, 93.6%.
The same measure, in the same setting: the result for `CCCNS(=O)(=O)c1ccc(Cl)cc1` reads 106%; that for `S=c1nc(-c2ccccn2)c(-c2ccccn2)n[nH]1`, 98.6%; that for `CCOc1ccc(C(=O)NCC(C)C)cc1`, 97.8%.
The same measure, in the same setting: the result for `O=C(O)c1cccc(-n2ncc(Cl)c(Cl)c2=O)c1` reads 154%; that for `Cn1/c(=N\N=C\c2ccccc2OCCO)sc2ccccc21`, 109%; that for `Clc1ccc(-c2noc(/C=C\c3ccccc3)n2)cc1`, 115%.
For `CC(=O)Nc1ncc(S(=O)(=O)c2ccc([N+](=O)[O-])cc2)s1`, the growth was 105%.
Same read-out and setting: next, `CC(=O)NCNC(C)=O`: 115%; `CCOC(=O)c1ccc(C(C)(C)C)cc1`: 103%.
Same read-out and setting: next, `NC(=S)N/N=C/c1ccc(Cl)cc1`: 106%; `Cc1ccc(NC(=O)c2ccccc2Cl)cc1`: 115%.
On the same count and under the same terms, the result for `C=CCC(OC(C)=O)c1ccc(OC)c(OC)c1` (centres undefined) reads 102%; that for `Oc1ccc(N=Cc2ccc(OCc3ccccc3)cc2)cc1`, 99.3%; that for `COc1nc(Nc2cccc(C(F)(F)F)c2)nc(OC)n1`, 111%.
Regarding `C=C1SC(=Nc2c(C)cccc2C)N(c2nc(Cl)nc(Cl)n2)C12CCCCC2`, the growth was 108%.
Same read-out and setting: the result for `O=C(CCl)Nc1ccccc1SCc1cc(Cl)cc2c1OCOC2` reads 126%; that for `Cc1c(-c2ccc(C3CCCCC3)cc2)nc2ccc(F)cc2c1C(=O)O`, 74.7%.
Same read-out and setting: next, `C[n+]1cc2cc3c(cc2c2ccccc21)OCO3`: 92.8%.
For `CCCC(=O)CC(=O)c1ccccc1`, the growth was 94.8%.
Still for that read-out and setting: the result for `O=C(O)Cc1ccc(Cl)cc1` reads 107%.
The same measure, in the same setting: next, `CC(C)(CC(=O)O)CC(=O)O`: 96.5%; `CCOC(=O)C(C#N)=C1CCN(C)CC1`: 108%.
In the case of `O=C1NC(=O)C(c2ccccc2)O1` (centres undefined), the growth is 101%.
In the case of `COC1OC(COC(C)=O)C(OC(C)=O)C(OC(C)=O)C1OC(C)=O` (centres undefined), the growth is 104%.
Still for that read-out and setting: the result for `C#CCSc1nnnn1-c1ccccc1` reads 80.4%.

The next assay relates to ACHN renal. Described as above. Particulars: 10 µM unless noted.
In the case of `O=C(CCl)Oc1ccc([N+](=O)[O-])cc1`, the growth was 109%.
Regarding `Clc1cccc(Cl)c1CSc1nc2ccccc2n2cccc12`, the growth is 97.3%.
On the same count and under the same terms, the result for `Cc1cccnc1NC1OC(=O)c2ccccc21` (centres undefined) reads 103%; that for `COc1cc(OC)c(NC(=O)C(Sc2nc(C)cc(C)c2C#N)c2ccccc2)cc1Cl` (centres undefined), 85.8%; that for `COc1ccc(/C=N/NC(=O)COCC(=O)N/N=C/c2ccc(OC)cc2)cc1`, 97.2%.
Take `FC(F)(F)c1cc(NC2=NCCN=C(Nc3cc(C(F)(F)F)cc(C(F)(F)F)c3)SS2)cc(C(F)(F)F)c1`: the growth is 43.5%.
In the case of `CC(CCC#N)(CCC#N)C(=O)c1ccccc1`, the growth was 114%.
The same measure, in the same setting: next, `CCCCCCCCNC(=O)C(C)C`: 108%.
In the case of `CCCCCCCCCCCCCCCCCC(=O)NCCNC(=O)CCCCCCCCCCCCCCCCC`, the growth was 86.2%.
The same measure, in the same setting: next, `CC(=O)c1cc(O)ccc1O`: 110%.
Same read-out and setting: next, `CCCNS(=O)(=O)c1ccc(Cl)cc1`: 102%.
The same measure, in the same setting: the result for `S=c1nc(-c2ccccn2)c(-c2ccccn2)n[nH]1` reads 109%; that for `CCOc1ccc(C(=O)NCC(C)C)cc1`, 107%; that for `O=C(O)c1cccc(-n2ncc(Cl)c(Cl)c2=O)c1`, 106%.
Regarding `Cn1/c(=N\N=C\c2ccccc2OCCO)sc2ccccc21`, the growth was 92.5%.
Take `CC(=O)NCNC(C)=O`: the growth was 100%.
On the same count and under the same terms, next, `CCOC(=O)c1ccc(C(C)(C)C)cc1`: 110%; `NC(=S)N/N=C/c1ccc(Cl)cc1`: 108%.
In the case of `Cc1ccc(NC(=O)c2ccccc2Cl)cc1`, the growth is 103%.
For the compound `COc1nc(Nc2cccc(C(F)(F)F)c2)nc(OC)n1`, the growth was 110%.
For `O=C(CCl)Nc1ccccc1SCc1cc(Cl)cc2c1OCOC2`, the growth is 85.5%.
The same measure, in the same setting: the result for `Cc1c(-c2ccc(C3CCCCC3)cc2)nc2ccc(F)cc2c1C(=O)O` reads 43%; that for `C[n+]1cc2cc3c(cc2c2ccccc21)OCO3`, 106%; that for `CCCC(=O)CC(=O)c1ccccc1`, 105%.
On the same count and under the same terms, the result for `CC(C)(CC(=O)O)CC(=O)O` reads 104%.
The same measure, in the same setting: next, `O=C1NC(=O)C(c2ccccc2)O1` (centres undefined): 99.2%.
